According to PubChem BioAssay AID624304 (Sanford-Burnham Center for Chemical Genomics, 2012):
About 1,800 (0.5%) of roughly 360,000 compounds were called active. What follows is part of a selection rich in actives, with near analogues and random picks from the rest. Values without a mark were called inactive.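 Rule for the calls: active = interference check ratio from 0.5 to 1.5 plus GFP to RFP signal ratio inhibition reaching or exceeding a fixed threshold (cut at about 30% in these data, passing the limit was not always enough); inactive = the rest.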

Assay: gst-4 reporter inhibition in live C. elegans – whole organism, uHTS, GFP/RFP fluorescence ratio, strain VP596, SKN-1 inhibitor project, primary screen (AID 624304)
Conditions: C. elegans VP596 Pgst-4::GFP/RFP ratio, acrylamide-induced, 24 h; at 21.8 µM; hits give high values

Structure (SMILES) | inhibition
Cc1cc(C)cc(N(CC(=O)Nc2c(C)n(C)n(-c3ccccc3)c2=O)S(C)(=O)=O)c1 | -7.93%
CN1CCN(S(=O)(=O)c2ccc(N3CCN(c4ccccc4O)CC3)c([N+](=O)[O-])c2)CC1 | -7.8%
O=C(NC(=S)Nc1ccc(Cl)c(C(=O)O)c1)c1cncc(Br)c1 | -0.232%
Cc1nc2ccccc2cc1OCc1ccc(F)cc1 | 90.3% (active)
O=C(COC(=O)/C=C/c1cccs1)NC1CCCCC1 | 4.24%
O=C(C1CCCO1)N1CCN(C(=S)NC2CC2)CC1 (stereo unspecified) | -7.31%
COC(=O)CNC(c1ccccc1Cl)c1cc(Br)ccc1NC(=O)CCN1CCOCC1 (stereo unspecified) | 35.2% (active)
Cc1ccc(F)cc1NC(=O)CSCc1c(C)noc1C | -5.42%
O=C(NCCCn1ccnc1)C(=O)NCC1OCCN1S(=O)(=O)c1cc(F)ccc1F (stereo unspecified) | -7.89%
O=C1/C(=C/c2cccs2)CCc2ccccc21 | 41.9% (active)
Clc1ccc(Nc2ccc3ccccc3n2)cc1 | 47.2% (active)
CC(Oc1ccc(Cl)cc1)C(=O)OCC(=O)Nc1ncc(Cl)cc1Cl (stereo unspecified) | 6.67%
COc1ccc(CCc2nc(-c3cccs3)no2)cc1 | -7.8%
O=Cc1c(NCCCN2CCCC2=O)c2ccccc2[nH]c1=O | 19.6%
COc1ccc(C2C3=C(OC(C)=O)c4ccccc4C3=Nc3c2c(=O)n(C)c(=O)n3C)cc1 (stereo unspecified) | 2.4%
Cc1nc2c(-c3ccc(F)cc3)c(C)nn2c(C)c1CCC(=O)N1CCN(c2ccccn2)CC1 | -5.8%
CC(=O)c1ccccc1OCc1ccc(C(=O)c2ccccc2)cc1 | 12.8%
CCOc1cc(C)ccc1OCc1nnc(SCC(=O)Nc2cccc(C(=O)O)c2)n1-c1ccccc1 | -9.28%
CCN(CC)P(=O)(/C(Cl)=C\Nc1c(C)n(C)n(-c2ccccc2)c1=O)N(CC)CC | 38.6% (active)
NC1=CC(=O)C(=O)c2cccnc21 | 18.3%
COc1ccccc1C(=O)N(C1=NC(C)CS1)c1ccc(Cl)cc1 (stereo unspecified) | -17.9%

Structure (SMILES) | inhibition
CCCSC(=S)NC1CCS(=O)(=O)C1 (stereo unspecified) | 10.7%
CC(=O)c1ccc(N2CCN(C(=O)CCNC(=O)Cn3ccc4ccccc4c3=O)CC2)cc1 | -6.32%
OCC(CO)(CO)NCc1ccc(-c2ccccc2)cc1 | 5.37%
Cc1ccc(-c2noc(-c3ccccc3C(=O)NCC3CCCO3)n2)cc1 (stereo unspecified) | -3.76%
CC1CN(C(=O)CCC(=O)NCCCN2CCC(Cc3ccccc3)CC2)c2cc(Cl)ccc2O1 (stereo unspecified) | 14.9%
CC1=NNC(=O)C1Cc1c(Cl)cccc1Cl (stereo unspecified) | -3.65%
O=C(Nc1ccc(Cl)c(Cl)c1)N1CC=C(c2ccccc2)CC1 | 13.1%
CCOC(=O)C1CCCN(C(=O)COc2ccc(N(C)S(=O)(=O)c3ccc(C)cc3)cc2)C1 (stereo unspecified) | -2.11%
CCOC(=O)C1CCN(C(=O)C2CCN(S(=O)(=O)CC)CC2)CC1 | 6.26%
CCCn1c(N)c(C(=O)CSc2nnc3n2CCCCC3)c(=O)[nH]c1=O | 9.24%
CC1CCN(C(=O)Cn2nnnc2CN2CCOCC2)CC1 | -17.8%
FC(F)(F)c1ccc(-c2cccc3c2C2CC3CCN2Cc2ccccc2)cc1 (stereo unspecified) | 7.81%
Cn1c(=O)c2c(ncn2CC(COCc2ccccc2Cl)OCc2ccccc2Cl)n(C)c1=O (stereo unspecified) | -6.9%
C#Cc1ccc(NC(=O)C2(C)CCN2C(=O)Cc2ccc(-c3ccccc3)cc2)cc1 (stereo unspecified) | 8.15%
CC(=O)c1cccc(NC(=O)N2CCCC2C(=O)NCCc2ccccc2)c1 (stereo unspecified) | 23.5%
Clc1ccc(Nc2nc(-c3cccs3)cs2)nc1 | 84.2% (active)
COc1ccc(CC(NC(C)=O)C(=O)NC2CCN(C(=O)Nc3ccc(C#N)cc3)CC2)cc1OC (stereo unspecified) | 11.3%
NC(=O)C1CCN(C2OC(=O)c3ccccc32)CC1 (stereo unspecified) | -35.9%
FC(F)(F)c1ccnc(Oc2ccc(C3=NCCS3)cc2)c1 | 44.7% (active)
CC1CN/C(=C\C(=O)c2ccc(Br)cc2)C(=O)N1 (stereo unspecified) | 15.8%
COc1cccc(NC(=O)C2CCCN(c3ncnc4c3nc3n4CCCCC3)C2)c1 (stereo unspecified) | 35.4% (active)

Structure (SMILES) | inhibition
CC(=O)NC1CC2CCCC(C1)N2CC(=O)Nc1ccccc1 (stereo unspecified) | -18.6%
COC[C@@H]1NS(=O)(=O)c2ccc(Br)cc2O[C@H]1c1ccccc1 | 14.6%
Cc1ccc(OCCNC(=O)CNC(=O)c2ccc(C)c(C)c2)cc1 | 5.58%
CC(C)C[C@@H](COc1ccccc1)N1CCN(CC(C)C)CCC1=O | 12.3%
C/C(=N\NC(=O)OC(C)(C)C)c1ccc[nH]1 | 10.7%
COc1ccccc1N(C)S(=O)(=O)c1ccc(Cl)c(C(=O)Nc2ccncc2)c1 | 23.4%
Clc1ccc(Cc2nnc(-c3cccs3)o2)cc1 | -1.16%
Clc1ccc(-c2csc(-c3ccncc3)n2)cc1 | 73.1% (active)
CC(C)CN1CC(C)C(=O)N(c2ccccc2)C1=S (stereo unspecified) | 6.3%
Clc1ccc(-c2cc(-c3ccccn3)on2)c(Cl)c1 | 65.8% (active)
Cc1ccc(N/C(N)=N/c2nc(C(F)(F)F)cc(C(F)(F)F)n2)cc1 | 2.4%
COc1cccc(NC(=O)CSc2nnc(C3CCCCC3)n2N)c1 | -8.2%
Cc1cc(C)cc(NC(=O)C2CCCN(S(=O)(=O)c3ccc4[nH]c(=O)ccc4c3)C2)c1 (stereo unspecified) | 11.9%
CN1CN(C)c2ccc([N+](=O)[O-])c3cccc1c23 | 38.8% (active)
Cc1ccc(C)c(S(=O)(=O)N2CC(=O)Nc3ccccc32)c1 | -15.3%
COC(=O)Nc1sc2nc(C)cc(C)c2c1-n1cccc1 | 6.78%
C=CCSc1nsc(NC(=O)Nc2cccc(C(C)=O)c2)n1 | 2.8%
CC(C)c1nnc(NC(=O)C2CC(=O)N(CCc3ccc(F)cc3)C2)s1 (stereo unspecified) | -6.45%
CC(=O)c1c(C)n([O-])c2ccccc2[n+]1=O | 36.9% (active)
